# From PubChem BioAssay
# Vaccinia Venus = inhibitors of vaccinia virus (Venus reporter); Vaccinia virus Venus reporter expression, fluorescence; Potency, µM (top dose mostly 36.5 µM), inactives show top-dose activity change, negative = inhibition, hits mostly inhibitors; 330,000 tested, 0.46% active; AID 720580; calls by dose curve; tested in A549 cells; also: % is scaled to controls: 0 for no effect and ±100 for the full control effect; nearly all actives have a fitted effect of over 30% in size
# NS1 inh = blocks influenza NS1 protein function; Potency, µM (top dose mostly 46.1 µM), for the others: top-dose activity, positive = more growth; 270,000 tested, 0.4% active; calls by dose curve; also: actives are rising curves; nearly all actives have a fitted effect of over 50% in size
#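 A cell-based growth assay was used: compounds that relieve NS1-induced slow growth of budding yeast raise OD600. Assay medium was yeast nitrogen base with ammonium sulphate and -URA supplement, pH 6.0, with 2% galactose.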
# VACV mCherry inh = inhibitors of vaccinia virus infection (mCherry reporter signal); Potency, µM (top dose mostly 36.5 µM), inactives show top-dose activity change, negative = inhibition, most hits filed as inhibitors; 310,000 tested, 0.63% active; AID 720579; Vaccinia virus mCherry reporter infection, fluorescence; calls by dose curve; tested in A549 cells; also: % is scaled to controls: 0 for no effect and ±100 for the full control effect; nearly all actives have a fitted effect of over 35% in size
# Pf growth 96h = P. falciparum growth inhibition at 96 hour, primary screen for plastid delayed-death inhibitors; P. falciparum luciferase reporter growth, 96 h; Potency, µM (top dose mostly 28.7 µM), for the others: top-dose activity change, negative = inhibition, most hits filed as inhibitors; 320,000 tested, 6.9% active; AID 504834; also: % is scaled to controls: 0 for no effect and ±100 for the full control effect
#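 Luminescence readout: decreased luciferase signal marks inhibited growth of reporter-expressing P. falciparum in infected red cells (2% hematocrit, 0.05% parasitemia final), exposed to compound two generations (96 h, 37 C, 5% CO2).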
# HCV inh = HCV inhibition | Potency, µM (titrated, usually from 41.8 µM), for inactives: top-dose activity change, negative = inhibition, hits mostly inhibitors | Huh7.5.1 HCVcc-Cre infection, luciferase reporter, 44 h | 340,000 tested, 3.4% active | AID 651820; also: % is scaled to controls: 0 for no effect and ±100 for the full control effect
#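 Whole-lifecycle infectious HCVcc-Cre system; cells 1,000/well, compound then virus (~0.5 moi) added 4 h after plating, 44 h culture. Luciferase read 15 sec following 15 min substrate incubation, room temp.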
# Pf growth 48h = P. falciparum growth inhibition at 48 hours (one generation); P. falciparum luciferase growth in erythrocytes, 48 h; Potency, µM (highest dose often 28.7 µM), for inactives: at the highest dose activity change, negative = inhibition, hits mostly inhibitors; 310,000 tested, 5.9% active; AID 504832; also: % is scaled to controls: 0 for no effect and ±100 for the full control effect
#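 In quantitative HTS format, infected erythrocytes bearing luciferase-reporter parasites were treated for a single generation at 37 C. Luminescence after adding detection reagent served as the growth measure.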
# Numbers without * were called inactive; i = inactive; u = inconclusive; x = not tested or not shown. This is a sample that favours compounds with a hit; in the whole collection about 11% have one here. Unless noted, calls follow the shape of the dose curve; as a rule, active = well fitted inhibition curve with a large enough effect; inconclusive = small, poorly fitted or top-dose-only effect, or another doubt; inactive = no such curve, though single readings can be large or run the other way. Potency is read from the fitted curve at half-maximal effect.
SMILES,Vaccinia Venus,NS1 inh,VACV mCherry inh,Pf growth 96h,HCV inh,Pf growth 48h
Brc1c(CSc2nc3ccccc3o2)nc2ncccn12,-23.5%,-120.6%,-3.2%,u,17.2%,-25.0%
Cc1ccccc1OCC(=O)N/N=C/c1cccc(Oc2ccc([N+](=O)[O-])cc2[N+](=O)[O-])c1,u,18.6%,u,1.31µM*,11.2µM*,-22.5%
O=C(Cc1c[nH]c2ccccc12)NCc1ccc(Cl)cc1,-14.5%,-19.8%,-9.6%,57.2%,1.4%,2.5%
CN1CCN(C(=O)C2=C[C@H](c3ccc(C(F)(F)F)cc3)C[C@H](OCc3ccc(CO)cc3)O2)CC1,-21.8%,-1.3%,i,u,-11.1%,u
COc1ccc(-c2nn(-c3ccccc3)cc2C(=O)Nc2nccs2)cc1,u,11.7%,x,12.5%,u,u
Cn1c(CC(=O)Nc2ccc(Cl)c(Cl)c2)n[nH]c1=S,-2.8%,x,i,0.0738µM*,-1.6%,-2.9%
CC1(C)Cc2nc(-c3ccccc3)nc(SCC(=O)N3CCOCC3)c2CO1,x,13.5%,x,u,17.3%,-8.5%
COc1cccc(NS(=O)(=O)c2c(C)cc(C)cc2C)c1,-21.7%,-63.2%,-15.4%,u,-2.5%,13.1µM*
COc1cc(/C=N/N(c2ccccc2)c2ccccc2)ccc1O,u,-55.8%,u,u,u,5.0%
CCc1ccc(C(=O)OCC(=O)c2c(N)n(CC(C)C)c(=O)n(C)c2=O)cc1,-15.0%,x,-22.4%,13.1µM*,u,u
